CHX counter: counter-screen hit for Shiga toxin inhibitors, cycloheximide; cell reporter, cycloheximide protein synthesis inhibition counterscreen; max response, %; actives 12% (n = 300,000); AID 2314; in the data active = max response mostly above about 13%, no sharp cut-off; inactive = mostly below about 14%; also: read at 38.3 µM for the half of the compounds with a filed dose; 0% is about no effect
SARS PLP yeast: inhibitors of SARS-CoV papain-like protease in yeast | S. cerevisiae expressing SARS-CoV PLpro, growth rescue | Potency, µM (top dose mostly 32.9 µM), for inactives: at the top dose activity, positive = growth rescue, most hits filed as activators | actives 0.19% (n = 330,000) | AID 485353; also: potency is read from the fitted curve at half-maximal effect; 0% is about no effect; nearly all actives have a fitted effect of over 55% in size
LmPK inh: LmPK (Leishmania mexicana) enzyme inhibition; Potency, µM (series often up to 57.5 µM), without a hit: at the top dose activity change, negative = inhibition, most hits filed as inhibitors; actives 0.37% (n = 290,000); AID 1721; purified LmPK, Kinase-Glo ATP luminescence, 1 h; active = well fitted curve in the direction sought with a large enough effect; inconclusive = small, poorly fitted or top-dose-only effect, or another doubt; inactive = no such curve, though single readings can be large; an effect the other way counts as inactive or inconclusive; also: potency is read from the fitted curve at half-maximal effect; % is scaled to controls: 0 for no effect and ±100 for the full control effect
Target sequence (Q27686 whole entry, looked up): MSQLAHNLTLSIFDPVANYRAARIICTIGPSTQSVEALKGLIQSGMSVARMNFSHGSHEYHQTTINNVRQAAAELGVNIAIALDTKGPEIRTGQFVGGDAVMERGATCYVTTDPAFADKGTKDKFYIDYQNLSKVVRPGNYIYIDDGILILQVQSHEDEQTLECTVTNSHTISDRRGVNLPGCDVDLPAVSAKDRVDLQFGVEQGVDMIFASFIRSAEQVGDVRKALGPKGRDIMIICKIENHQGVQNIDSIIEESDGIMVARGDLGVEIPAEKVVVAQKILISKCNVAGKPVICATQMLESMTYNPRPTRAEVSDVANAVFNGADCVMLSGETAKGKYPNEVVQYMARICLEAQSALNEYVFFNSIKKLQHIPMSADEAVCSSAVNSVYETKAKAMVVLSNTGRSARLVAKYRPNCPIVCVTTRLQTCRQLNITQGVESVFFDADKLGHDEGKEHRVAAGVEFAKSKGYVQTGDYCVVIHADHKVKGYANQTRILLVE
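0.1 nM LmPK, 0.5 mM PEP, 0.1 mM ADP; 50 mM imidazole pH 7.2, 7 mM MgCl2, 50 mM KCl; 1 h RT. Kinase-Glo luminescence readout, normalized to no-enzyme (full inhibition) and uninhibited wells.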
Shiga toxin inh: blocks Shiga toxin action in Vero cells. Vero cells, Shiga toxin protein synthesis inhibition reporter. inhibition, % at 38.7 µM. actives 9.2% (n = 290,000). AID 2315; in the data active = inhibition mostly above about 28%, no sharp cut-off; inactive = mostly below about 43%; also: 0% is about no effect
NS1 inh: blocks influenza NS1 protein function. Potency, µM (titrated, usually from 46.1 µM), for the others: at the top dose activity, positive = more growth. actives 0.4% (n = 270,000); also: potency is read from the fitted curve at half-maximal effect; actives are rising curves; nearly all actives have a fitted effect of over 50% in size
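Growth recovery, yeast-based: influenza A NS1 expressed in S. cerevisiae causes slow growth, and suppressors are detected by OD600. The parent strain without NS1 is used as positive control.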
Tb PYK inh: inhibitors of Trypanosoma brucei pyruvate kinase. TbPYK enzyme, Kinase-Glo Plus ATP luminescence, 45 min. Potency, µM (doses to about 76.8 µM), inactives show top-dose activity, negative = inhibition, hits mostly inhibitors. actives 0.12% (n = 410,000). AID 624173; active = well fitted curve in the direction sought with a large enough effect; inconclusive = small, poorly fitted or top-dose-only effect, or another doubt; inactive = no such curve, though single readings can be large; an effect the other way counts as inactive or inconclusive; also: potency is read from the fitted curve at half-maximal effect; % is scaled to controls: 0 for no effect and ±100 for the full control effect; nearly all actives have a fitted effect of over 50% in size
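Luminescent Kinase-Glo Plus end-point after 45 min room-temperature reaction of T. brucei pyruvate kinase started with 130 uM ADP (final). Buffer TEA 50 mM pH 7.2 with KCl, MgCl2, BSA, Tween-20; titration-based qHTS with fitted concentration-effect curves.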
Active calls of the source: *; ? = inconclusive; . = not tested or not shown. Many of the other results were omitted from the sample, so hits are more common in it than they were. Unless noted, calls follow the shape of the full dose curve.

SMILES | CHX counter | SARS PLP yeast | LmPK inh | Shiga toxin inh | NS1 inh | Tb PYK inh
COc1ccc(NC(=O)C(=O)NCCCO)cc1Cl | 24* | 2% | -1% | 62* | . | -3%
CCc1nnc(NC(=O)CCC(=O)N2CCN(S(=O)(=O)c3ccc(OC)cc3)CC2)s1 | -4 | 13% | -2% | -20 | 0% | -1%
O=C(COC(=O)c1ccc(Cl)c(S(=O)(=O)N2CCCCC2)c1)NC1CCCCC1 | . | . | . | . | . | 6%
C=CCn1c(SCC(=O)NC(N)=O)nnc1-c1cc2c(s1)CCC(CC)C2 (centres undefined) | 9 | -1% | 6% | 34 | 0% | 4%
Cc1cccc(NC(=O)c2cc3ccccc3oc2=O)c1 | 41* | 8% | -10% | . | 0% | 0%
COc1ccc(CCNc2nc(SCc3cccc(Cl)c3)nc3ccccc23)cc1OC | . | . | . | . | . | 1%
CCOc1ccc(CCNC(=O)CSc2nnnn2-c2ccccc2)cc1OCC | . | . | . | . | . | 8%
O=C(CCCOc1ccc(Cl)cc1Cl)NCCc1ccccn1 | 31* | 1% | -6% | 39* | -7% | -1%
Cc1cc(=O)oc2c(C)c(OCC(=O)N3CCN(c4cccc(Cl)c4)CC3)ccc12 | -4 | -4% | 1% | -14 | 9% | -6%
CCc1ccccc1NC(=O)C(Cc1ccccc1)c1nn[nH]n1 (centres undefined) | -1 | -1% | 5% | . | 21% | -5%
O=C(OCC(=O)N1CCc2ccccc21)c1cccnc1Cl | 35* | 0% | -25% | 69* | -8% | -1%
COc1ccc(-c2csc(Nc3ccccc3)n2)cc1 | 29* | -3% | -6% | 97* | 4% | 3%
CC(C)c1ccc(NC(=O)COC(=O)C2CC3C=CC2C3)cc1 (centres undefined) | . | -7% | . | . | . | 4%
COc1cc2c(cc1OC)C(COc1ccc([N+](=O)[O-])cc1)N(C(C)=O)CC2 (centres undefined) | -3 | -3% | 2% | 16 | 0% | 0%
Cc1ccc(S(=O)(=O)Nc2cc(C(=O)NCCN(C)C)ccc2N2CCCC2)cc1 | -4 | 2% | -4% | -8 | 0% | -1%
O=C(CCNC(=O)c1ccc(Br)cc1)NCc1ccncc1 | . | 2% | . | . | . | -3%
COc1ccc(-n2ncc3c(NCC4CCCO4)ncnc32)cc1 (centres undefined) | 68* | 2% | -6% | 95* | -8% | -3%
COc1ccc(-n2c(SCC(=O)N3CCc4ccccc43)nc3c([nH]c4ccccc43)c2=O)cc1 | . | . | . | . | . | 1%
COc1cccc(Nc2ccc(-n3ccnc3)nn2)c1 | 6 | 0% | 0% | -5 | -8% | 3%
CCOc1ccc(Cl)cc1-c1cc(C(=O)NCCc2ccncc2)[nH]n1 | . | . | . | . | . | 0%
Cc1ccc(Nc2nc(C)cs2)cc1 | 54* | 0% | -14% | 125* | 8% | -13%
O=C(CSCc1ccc(Cl)cc1)Nc1ccc(O)cc1C(=O)O | 4 | -6% | 4% | -14 | -9% | -4%
O=C(Nc1ccn(Cc2ccc(Cl)cc2)n1)c1ccccc1 | 21* | -1% | 3% | 90* | . | -1%
CCCC(=O)N1CCN(c2nc3ccc(Cl)cc3s2)CC1 | 43* | -6% | -8% | 50* | -20% | 2%
CCC(=O)Nc1c(C(=O)Nc2ccc3c(c2)OCCO3)oc2ccccc12 | 41 | 0% | 5% | 88* | . | 0%
SMILES | CHX counter | SARS PLP yeast | LmPK inh | Shiga toxin inh | NS1 inh | Tb PYK inh
COC(=O)c1ccc(NC(=O)c2c(-c3ccccc3)c(-c3ccccc3)nn(C)c2=O)cc1 | . | . | . | . | . | -3%
Cc1ccc(C(C)(C)NC(=O)C2CCC(=O)N(Cc3ccccc3F)C2)cc1 (centres undefined) | 16* | -6% | -6% | 23 | -10% | 2%
COc1cccc(C(=O)NN=C2CCCC2)c1 | 38* | -4% | 6% | 67* | 5% | -2%
O=C(c1ccc([N+](=O)[O-])cc1)n1nc(-c2ccccc2)nc1NCc1ccc(F)cc1 | 17* | 11% | -2% | 37* | 2% | 0%
CCC1CCCCN1CCCNC(=O)c1ccc(CS(=O)(=O)Cc2ccc(Cl)cc2)o1 (centres undefined) | -2 | -2% | -1% | 2 | -2% | 0%
CC(=O)Nc1c(O)nc(SCC(=O)Nc2ccc(C(C)=O)cc2)[nH]c1=O | 47* | 0% | -6% | 134* | -1% | 3%
C[C@@H]1CN([C@@H](C)CO)C(=O)c2cc(NC(=O)c3ccccc3)ccc2O[C@@H](C)CCCCO[C@@H]1CN(C)S(=O)(=O)c1ccc(F)cc1 | . | . | . | . | . | -4%
OCc1ccc(-c2cncc3nccn23)cc1 | . | . | . | . | . | 2%
CC(=O)Oc1ccc2c(=O)c(-c3ccccc3)coc2c1 | 38* | -5% | -13% | 80* | . | -7%
COc1ccc2cc3cc(C(=O)NCCCN4CCc5ccccc5C4)sc3nc2c1 | 35* | 9% | 3% | 71* | 7% | 0%
O=C(Nc1ccc2c(c1)OCCO2)c1ccccc1F | 47* | -4% | -14% | 50* | -58% | ?
c1ccc(Oc2ccccn2)cc1 | . | . | . | . | . | -17%
COc1cc(OC)cc(C(=O)Nc2nnc(NC(=S)Nc3ccccc3)s2)c1 | 11 | 3% | -1% | -15 | 19% | -18%
COc1ccccc1-n1c(-c2ccccc2)n[nH]c1=S | 6 | 0% | -16% | 3 | 11% | 6.3µM*
COc1cc(OC)cc(-c2nc(-c3cccs3)no2)c1 | 44* | 7% | -5% | 76 | . | 0%
O=C(c1cccs1)N1CCC(c2ccccc2)C1 (centres undefined) | 41* | -4% | -7% | 97* | -17% | 1%
Cc1ccc2nc(SCC(=O)N3CCOCC3)[nH]c2c1 | 38* | 10% | 12% | 56* | 6% | -6%
c1ccc2c(CN3CCCCCC3)c[nH]c2c1 | 39* | -2% | -2% | 73* | -37% | 2%
O=C(NCC1COCCO1)c1cc(COc2c(F)cccc2F)on1 (centres undefined) | 26* | 0% | -2% | 30 | -3% | 1%
O=C(N/N=C/c1cccc(C(F)(F)F)c1)c1ccc(O)cc1 | 14 | 0% | 0% | 99 | . | -5%
O=C(Nc1ccc(Cl)cc1)Nc1ccccc1C(=O)NCc1ccco1 | 56* | -10% | -14% | 58* | 3% | -2%
O=C(Nc1ccc2oc(-c3ccc(F)cc3)nc2c1)c1ccccc1F | 29 | 5% | 3% | 39* | 5% | -6%
O=[N+]([O-])c1ccc(N=Nc2c(Cl)cc(O)cc2Cl)cc1 | 29* | -12% | 22µM* | 111* | -124% | -28%
CCOCc1nnc(NC(=O)c2ccc3c(c2)OCO3)s1 | . | . | . | . | . | -8%
CCCCC1Cc2[nH][nH]c(=O)c2C(c2ccc(F)cc2)O1 (centres undefined) | . | . | . | . | . | -6%
COc1ccc(NC(=O)C(NC(=O)c2ccc(=O)[nH]c2)c2ccccc2)cc1 (centres undefined) | 12 | 3% | -2% | -7 | -2% | -18%
CN1C(=O)/C(=C\c2ccco2)N=C1c1ccc(Cl)cc1Cl | 28* | -2% | 5% | 74* | 8% | 0%

From PubChem
